Screening data from PubChem BioAssay.
In the library only some 6.1% were active in any assay of this set; here they are far more common.
DRD3 antagonist – qHTS of D3 Dopamine Receptor Antagonist: qHTS; hit rate 2.5% among 360,000; D3R cells, DiscoveRx beta-arrestin luminescence, antagonist mode; active compounds read low; max response, negative = inhibition, %; AID 652054, 2013; in the data active means max response below about -50%; inconclusive means no clear call, values can overlap the other calls; further: on the % scale 0 is the no-effect control and ±100 the full control effect
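Cells expressing the human receptor were seeded at 1500 cells/well, incubated overnight at 37 degrees C in 5% CO2, then exposed to library compounds with dopamine controls for 90 minutes at 37 degrees C before luminescent detection.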
D1 agonist – Allosteric Agonists of the Human D1 Dopamine Receptor: qHTS. D(1A) dopamine receptor (Homo sapiens), P21728. HEK293 T-REx D1 cells, calcium flux, agonist mode. activation, % at 2 µM. hit rate 1% among 360,000; in the data active means activation above about 30%; further: 0% is about no effect
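Tetracycline-induced HEK293 TREx D1 cells, force-coupled to calcium signalling, were dye-loaded with a no-wash calcium kit. Compound was pin-added after a 10 s baseline. Fluorescence was read kinetically at 1 cycle/s for 180 s, with calcium rises flagged as agonism.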
D1 potentiator – Potentiators of Human D1 Dopamine Receptor: qHTS; D(1A) dopamine receptor (Homo sapiens), P21728; HEK293 TREx D1 cells, calcium flux, dopamine EC20 potentiation; potentiation, % at 10 µM; hit rate 0.036% among 360,000; in the data active means potentiation above about 30%; further: 0% is about no effect
ERG Ets-DNA blk – qHTS for Small Molecule Inhibitors of the ERG Ets/DNA interaction | fluorescence polarization, His-ERG Ets domain / labelled DNA | Potency, µM (series often up to 76.9 µM), for the others: at the highest dose FP activity, negative = inhibition, usual class: inhibitors | hit rate 0.028% among 370,000 | Transcriptional regulator ERG (Homo sapiens), P11308; active means well fitted inhibition curve with a large enough effect in the polarisation, with a control signal flat; inconclusive means small, poorly fitted or top-dose-only effect, or effect the other way, or a change in a side signal; inactive means no such curve, though single readings can be large or run the other way; the % refers to the polarisation;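 further: polarization taken with two DNA probes labelled with fluorescein and Texas red; potency means the concentration at half of the fitted maximal effect; % of control where 0% means no effect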
Target sequence (P11308 whole entry, looked up, the tested form may be a part): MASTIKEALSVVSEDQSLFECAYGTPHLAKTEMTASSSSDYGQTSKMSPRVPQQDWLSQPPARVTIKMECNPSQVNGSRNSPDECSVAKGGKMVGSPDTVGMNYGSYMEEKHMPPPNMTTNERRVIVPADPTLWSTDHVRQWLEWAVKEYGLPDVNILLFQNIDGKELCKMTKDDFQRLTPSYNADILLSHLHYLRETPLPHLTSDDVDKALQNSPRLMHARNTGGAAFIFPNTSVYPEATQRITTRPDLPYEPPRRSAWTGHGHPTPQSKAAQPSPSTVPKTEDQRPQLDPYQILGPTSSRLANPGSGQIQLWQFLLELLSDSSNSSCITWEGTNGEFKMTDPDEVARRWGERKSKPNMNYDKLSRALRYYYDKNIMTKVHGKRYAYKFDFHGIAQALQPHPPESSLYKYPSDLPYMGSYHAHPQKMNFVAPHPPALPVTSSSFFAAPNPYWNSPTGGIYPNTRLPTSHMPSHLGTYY
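His-tagged ERG Ets domain (1 uM in the protein solution; 300mM KCl, 50mM Tris-HCl, 1mM EDTA, 1mM DTT, pH 7.5) received compound, then a probe mix of 5 nM fluorescein-DNA and 100nM Texas-615-DNA. Fluorescence polarization was read for both dyes.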
D1 antagonist – Antagonist of Human D 1 Dopamine Receptor: qHTS. D(1A) dopamine receptor (Homo sapiens), P21728. HEK293 TREx D1 cells, calcium flux, dopamine EC80; active compounds read low. activity change, negative = inhibition, % at 10 µM. hit rate 3.2% among 360,000; in the data active means activity change below about -30%; further: on the % scale 0 is the no-effect control and ±100 the full control effect
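Allosteric or orthosteric antagonism assessed as attenuation of the calcium response to EC80 dopamine, added 180 s after compound, in induced HEK293 Trex D1 cells loaded with no-wash calcium dye.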
DRD3 agonist – qHTS of D3 Dopamine Receptor Agonist: qHTS; max activation, %; hit rate 0.58% among 410,000; D(3) dopamine receptor (Homo sapiens), P35462; D3R DiscoveRx beta-arrestin cells, luminescence, 90 min; in the data active means max activation above about 30%; further: 0% is about no effect
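Cells at 1500/well, incubated overnight, then treated with pinned compounds (dopamine as control) for 90 min at 37 degrees C. DiscoveRx reagent added for 30 - 60 minutes at room temperature; luminescence read.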
* = called active by the depositor; ? = inconclusive; . = no result given; ! = not confirmed by another sample; [ ] = remark or other dose.

SMILES	DRD3 antagonist	D1 agonist	D1 potentiator	ERG Ets-DNA blk	D1 antagonist	DRD3 agonist
Cc1cccc(NC(=S)NC2CC3CCC(C2)N3Cc2ccco2)c1 (stereo not drawn)	?	17	-20	.	-67*	-29
CCOc1ccc(OCC(O)CN2CCc3ccccc3C2)cc1 (stereo not drawn)	-98*	3	-3	4%	4	1
Cc1ccc(CCNC(=O)CCCn2nc(C)c3c(C)n(-c4ccccc4)nc3c2=O)cc1	.	3	-2	2%	4	-4
CCCCCCSc1cccc(-c2nc3cc(C)ccn3c2NCc2ccccc2)c1	7	2	0	-1%	11	33*!
COc1ccc(CCNC(=O)COc2ccc(-c3ccc(C#N)cc3)cc2)cc1	-5	3	-5	-1%	-21	2
CCOC(=O)N1CCC(NC(=O)c2cc3c(-c4cccc(OC)c4)nn(C)c3s2)CC1	6	3	-1	-2%	-43*	-1
Cc1csc(NC(=O)CSc2ccccc2F)n1	-17	1	-2	2%	24	-7
Cc1cc(C)n2nc(SCC(=O)N3CCCC3)nc2n1	26	.	.	8%	.	0
O=C(NC1CCN(Cc2ccccc2)CC1)c1cccc(OC(F)F)c1	-55*	8	-11	2%	-33*	-9
CCCCn1nnnc1C(c1ccccc1)N1CCCN(Cc2ccc(F)cc2)CC1 (stereo not drawn)	-69*	.	.	.	.	-13
Cc1ccc(C(=O)C(C)OC(=O)c2cc3cc([N+](=O)[O-])ccc3oc2=O)cc1 (stereo not drawn)	-99*	-1	5	.	2	-7
COc1ccccc1N1CCN(C2CCCN(C(=O)c3ccoc3C)C2)CC1 (stereo not drawn)	-25	0	-1	-3%	13	-28
Cc1ccc([N+](=O)[O-])c(OCCCN2CCCCCC2)c1	?	0	-12	2%	.	-11
CCOCC(=O)Nc1c(C(=O)Nc2ccc(OC)cc2OC)oc2ccccc12	39	-3	12	-7%	23	73*
COC(=O)c1ccc(Oc2coc3cc(OCc4cnn(-c5ccccc5)c4)ccc3c2=O)cc1	7	4	-3	7%	-38*	2
Cc1c(Cl)ccc2sc(N3CCN(C(=O)CS(=O)(=O)c4ccccc4)CC3)nc12	.	49*	-4	5%	.	1
Cn1c(=O)c(NC2CCCCC2)c2c3c(cccc31)C(=O)c1ccccc1-2	-3	455*	-4	5%	-68*	-3
CCn1c(C)nc2cc(C(=O)OC(C(F)(F)C(F)F)C(F)(F)C(F)F)ccc21	76	17	-3	.	-37*	8
CCC(=S)/C=C1\Sc2ccccc2N1CCCS(=O)(=O)O	-63*	4	-2	-5%	18	7
Cc1ccc(CNC(=O)CCc2ccc(S(=O)(=O)NCC(C)C)cc2)cc1	-51*	2	-2	7%	7	-7
COc1ccc(C2CC(c3ccccc3)=NN2c2ccc(N)cc2)cc1 (stereo not drawn)	0	8	-3	-10%	-30*	4
CCOc1cc([C@@H]2C[C@H]3CN(c4ccccc4)C(=O)[C@]34CCCN24)ccc1OC	-3	-1	3	21%	-5	-7
CC(NC(=O)C1CCCN1C(=O)c1cccs1)c1ccc(Cl)cc1Cl (stereo not drawn)	-8	.	.	.	.	0
O=C(Nc1ccc(-c2nc3c(ccc4ccccc43)o2)cc1)c1ccco1	59	1	-3	-1%	-7	46*
CC(=O)N1c2nc(C(C)C)nn2C2(CCCCC2)[C@@H]2CCCC[C@@H]21	.	1	0	3%	-5	-9
SMILES	DRD3 antagonist	D1 agonist	D1 potentiator	ERG Ets-DNA blk	D1 antagonist	DRD3 agonist
CCCN1C(=O)S/C(=C/c2ccc(N3CCOCC3)o2)C1=O	-13	103*	11	23%	-21	8
CN(CCOc1ccc(Cl)cc1)C(=O)c1ccc2c(=O)n3c(nc2c1)CCC3	-16	-2	-3	-9%	19	-19
O=C/C(=C\Nc1ccc(S(=O)(=O)CCO)cc1)c1nc2cc(Cl)ccc2o1	-51*	6	-4	3%	-7	-24
CCOc1cc(C2c3c(-c4ccccc4)n[nH]c3C(=O)N2c2ccc(C(=O)O)cc2)ccc1O (stereo not drawn)	1	0	-2	7%	9	6
COc1ccc(CCNC(=O)c2ccccc2SC)cc1	-11	1	-5	-5%	7	-12
Cc1nn(C)c2c1c(-c1ccccc1)cc(=O)n2Cc1ccc(Br)cc1F	.	3	-6	1%	-6	1
CCCCn1c(N)c(N(CCOC)C(=O)c2cccc(N3C(=O)c4ccccc4C3=O)c2)c(=O)[nH]c1=O	4	2	-7	-2%	-17	3
CCCn1c(SCC(=O)Nc2cc(C)on2)nc2c1c(=O)n(C)c(=O)n2C	-51*	.	.	2%	.	-3
COc1ccc(NC(=O)c2oc3ccccc3c2NC(=O)c2ccco2)c(OC)c1	29	4	0	4%	-13	49*
Cc1nc(C)c(-c2ccc(SCC(=O)Nc3cccc(F)c3)nn2)s1	36	10	2	-2%	-32*	9
O=C(Cn1cc(COc2ccc(Br)cc2[N+](=O)[O-])nn1)c1ccc(O)cc1	-59*	.	.	-2%	.	-14
C/C(=N\Nc1nccnc1Cl)c1ccc([N+](=O)[O-])cc1	-29	0	-5	-8%	-61*	-16
Cn1c(=O)c2cc(NC(=O)Nc3cccnc3)ccc2n1-c1ccc(C(C)(C)C)cc1	25	.	.	.	.	10
CCc1ccc(NC(=O)CNS(=O)(=O)c2c(C)noc2C)cc1	19	3	1	1%	-31*	-1
CCOC(=O)C(C)N1C(=O)S/C(=C/c2cc(C)n(-c3ccccn3)c2C)C1=O (stereo not drawn)	46	1	-2	-12%	-45*	-4
Cc1noc(C)c1COc1ccc(C(=O)N2CCCC(C(N)=O)C2)cc1 (stereo not drawn)	-14	6	0	-9%	0	-6
CCOC(=O)c1c(C)nc2c(c1-c1cc(OC)ccc1OC)C(=O)c1ccccc1-2	8	5	5	-10%	-5	1
Cc1ccccc1Oc1nc2c(C)cccn2c(=O)c1/C=C(\C#N)C(=O)NC1CCS(=O)(=O)C1 (stereo not drawn)	16	1	5	7%	7	9
Cc1nc(CS(=O)(=O)c2ccc(Cl)cc2)sc1C(=O)O	-5	1	3	0%[15.4 µM]	4	18
Cn1nnnc1SCCNC(=O)C1CCC(=O)N(Cc2ccccc2F)C1 (stereo not drawn)	-9	4	11	6%	-1	2
O=C(C#Cc1ccccc1)c1ccco1	-100*	-1	5	-7%	-20	-27
CCc1ccc(Sc2cc(C(=O)NCc3cccc(OC)c3)c3ccccc3n2)cc1	.	13	-2	-2%	-32*	1
CC(=O)c1cccc(NC(=O)N2CCC(C(=O)c3ccc(F)cc3)CC2)c1	-5	8	-8	-2%	-21	-15
N=c1c2c(n(Cc3ccc(Cl)cc3)c3c1CCC3)CCC2	-13	1	-6	5%	0	-9
Cc1[nH]c2ccccc2c1-c1nc2ccccc2[nH]c1=O	-12	5	2	12%	-6	0
